# Measurements as given in PubChem BioAssay (NCI).
# Compounds without any hit were thinned out: in the full panel of roughly 83,000, 20% have a hit.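 Single-dose data. Exposure time 48 hours. Values below 10 considered active.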 Values without a mark were called inactive. Active and inactive are the calls of the source.
# Assays:
# Assay in all cases: NCI-60 one-dose screen, 48 h (100 = growth as untreated, 0 = no growth, -100 = all killed)
# Settings in all cases: 10 µM unless noted
# [1] = test system: NCI-H23 lung
# [2] = test system: NCI-H226 lung
# [3] = test system: NCI-H322M lung
# [4] = test system: HOP-62 NSCLC
# [5] = test system: NCI-H460 lung
# [6] = test system: HOP-92 NSCLC
# [7] = test system: NCI-H522 lung
# [8] = test system: A549/ATCC NSCLC
# [9] = test system: 786-0 renal
# [10] = test system: COLO 205 colon
# [11] = test system: DU-145 prostate
# [12] = test system: K-562 leukemia
# [13] = test system: MALME-3M melanoma
# [14] = test system: MDA-MB-231 breast
# [15] = test system: RXF 393 renal
# [16] = test system: SF-268 CNS
# [17] = test system: SF-295 CNS
# [18] = test system: SF-539 CNS
# [19] = test system: UACC-257 melanoma
# [20] = test system: M14 melanoma
Compound,growth [1],growth [2],growth [3],growth [4],growth [5],growth [6],growth [7],growth [8],growth [9],growth [10],growth [11],growth [12],growth [13],growth [14],growth [15],growth [16],growth [17],growth [18],growth [19],growth [20]
Clc1ccc(C(/C=C/c2sc(Cl)nc2Cl)=N/Nc2cc(Cl)cc(Cl)c2)cc1,92.2%,90.1%,99.9%,99.1%,103%,93%,90.8%,103%,106%,118%,112%,94.6%,103%,103%,110%,99.4%,104%,106%,99.1%,107%
c1cc(-c2nnc(SSc3ncnc4nc[nH]c34)o2)ccn1,43%,53.5%,55.9%,52.4%,48.4%,52.9%,6.68% (active),92.5%,13.8%,67.7%,41.5%,17%,103%,20.6%,61.8%,35%,21.9%,15.4%,51.9%,7.94% (active)
COc1ccc2nc(NCCCNCCO)c3sc4ccc(F)cc4c(=O)c3c2c1,62.7%,87.9%,67.8%,74%,-72.8% (active),12.2%,45.6%,49.2%,56.7%,-49.3% (active),-49.7% (active),-36.8% (active),91.8%,-26.7% (active),44.4%,47.2%,84.6%,-88.9% (active),95.4%,-57.1% (active)
O=C(CCc1nnc(-c2c(Cl)cccc2Cl)o1)c1nc2ccccc2[nH]1,61.9%,83.7%,76%,71.6%,77.3%,6.67% (active),49.8%,69.7%,73.8%,62.6%,82.2%,2.22% (active),79.3%,38.3%,81.5%,68.1%,59.5%,95.2%,78.6%,55.8%
CCOC(=O)C1=C(N)Oc2c(sc3c(CC)cccc23)C1c1ccc(F)cc1 (stereo unspecified),47%,49.5%,67.2%,32%,17%,63.5%,26.4%,47.4%,35.4%,51.1%,46.3%,10.7%,42.1%,73.1%,-4.56% (active),48.9%,11.8%,13.4%,55.7%,38.2%
CCCCn1c(-c2ccc(C(=O)O/N=C(\N)c3ccc(OC)cc3)cc2)nc(-c2ccccc2)c1-c1ccccc1,-41.9% (active),69.5%,62.3%,11.7%,-32.3% (active),-68.7% (active),-63.2% (active),-31.7% (active),-63.9% (active),0.164% (active),-93.4% (active),-41% (active),-51.7% (active),-6.79% (active),-49.8% (active),9.12% (active),-40.8% (active),-77.6% (active),43.7%,51.3%
CN(C)c1ccc2nc3ccc(=[N+](C)C)c([N+](=O)[O-])c-3sc2c1,9.52% (active),73.2%,42.2%,64.2%,25.3%,38.7%,16.3%,26.3%,31.9%,20.3%,54%,23.8%,9.75% (active),2.84% (active),79.7%,33.4%,-1.42% (active),36.6%,12.8%,9.93% (active)
N#Cc1c(-c2ccc(Cl)cc2)nc(NCCO)[nH]c1=O,94.3%,101%,94.4%,88.6%,114%,92.3%,95.9%,93.9%,101%,106%,104%,103%,98.8%,,116%,89.6%,95.3%,95.9%,107%,94.6%
COc1ccc(-c2nc(NCCO)[nH]c(=O)c2C#N)cc1,95.1%,99.9%,95.8%,86.3%,112%,98.5%,88.5%,98.5%,101%,101%,101%,97.1%,101%,,117%,99.2%,97.1%,104%,112%,99.9%
COC(=O)[C@H](C)NC(=O)NC(=O)NC(=O)CI,86.2%,89.2%,103%,98.4%,104%,-21.4% (active),-75% (active),96.4%,63.9%,32%,84.5%,7.73% (active),-53.9% (active),,59.1%,82.6%,91.9%,94.6%,104%,58.5%
N#CC1=C(N)Oc2c(sc3c(Br)cccc23)C1c1ccc(Br)cc1 (stereo unspecified),20.4%,57.1%,42.3%,22%,6.62% (active),34.7%,-7.13% (active),25.5%,17.1%,-49.5% (active),8.77% (active),8.24% (active),60%,,-2.19% (active),33.9%,0.128% (active),-14.2% (active),41.4%,-0.594% (active)
CC/C=C\C[C@@H]1C/C=C2/C(=O)C=C[C@H]2C/C=C\CCCC(=O)O1,-32.1% (active),-20% (active),-54.5% (active),-14% (active),-48.6% (active),-25.8% (active),-83.4% (active),-26.7% (active),-88.4% (active),-64.2% (active),-66.8% (active),-0.441% (active),-41.1% (active),,-80.6% (active),-57.6% (active),-18.1% (active),-64.3% (active),-41.7% (active),-48.8% (active)
Clc1ccc2c(c1)N(CCCN1CCCC1)c1ccccc1S2,62.5%,88.2%,36.3%,56.4%,30%,-4.23% (active),71.1%,58.6%,45.1%,-30.8% (active),59.1%,0.508% (active),7.63% (active),,23.6%,30%,54.6%,15.3%,85.8%,-47% (active)
CN1C(=O)CNC(=O)[C@H](NC(=O)c2nc3ccccc3cc2O)CSSC[C@H]1C(=O)NCCCc1nc2ccccc2cc1O,67.2%,85.8%,70.6%,81.8%,13.4%,120%,60.4%,48.3%,113%,-9.63% (active),42.3%,18.4%,110%,,102%,49.5%,91.9%,82%,83.9%,14.3%
O=C(O)CCC/C=C\C[C@H]1C=CC(=O)/C1=C/C[C@@H](O)CCc1cccc(C(F)(F)F)c1,-22.1% (active),-39.5% (active),11.3%,-31.9% (active),-65.1% (active),-20.6% (active),-62.7% (active),-7.82% (active),-31.3% (active),-38.1% (active),13.6%,3.71% (active),79.1%,,-65.7% (active),3.06% (active),-40.4% (active),-1.94% (active),-5.2% (active),-16.2% (active)
c1ccc(OCc2nnc(-c3ccc(Oc4ccccc4)cc3)o2)cc1,94.2%,93.7%,106%,86.4%,104%,84.6%,86.8%,96%,99.1%,104%,99.1%,93.2%,101%,,106%,89.2%,103%,103%,109%,98.2%
